This note sets out measurements from PubChem BioAssay AID651812 (National Center for Advancing Translational Sciences (NCATS), 2012).

In all, about 2,100 compounds went through this assay and about 650 (31%) were called active. Roughly 16% stayed inconclusive and do not appear here. Calls come from the whole dose curve; as a rule, active = well fitted inhibition curve with a large enough effect; inconclusive = small, poorly fitted or top-dose-only effect; inactive = flat fitted curve, though single readings scatter. Some of the results follow.
Potency is the fitted concentration of half-maximal effect.

A short description of the experiment: qHTS for inhibitors of Vif-A3G interactions: Cherry picks. For activity, negative = fluorescence increase: % of control where 0% means no effect. Note: nearly all actives have a fitted effect of over 80% in size. As to conditions: HeLa A3G-eYFP + Vif (tagged APOBEC3G with the HIV-1 protein that degrades it), 24 h; Potency: eYFP fluorescence increase; series mostly up to 36.9 µM; activity, negative = fluorescence increase: at the top concentration. The procedure, abridged: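 Cherry-picked compounds tested at several concentrations on A3G-eYFP/Vif HeLa cells for 24 hours; loss of Vif-driven degradation read as eYFP fluorescence by cytometric plate imaging, 488 nm excitation, 500-530 nm emission.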
(Quantitative high-throughput screening tests each substance at several concentrations.)
For the molecule `CCOc1ccc(NC(=O)N2CC=C(c3c[nH]c4ccccc34)CC2)cc1`, the “activity, negative = fluorescence increase” value is -14.2% [at 46.1 µM] (inactive).
On to `Cc1onc(-c2c(F)cccc2Cl)c1C(=O)O/N=C(\N)c1ccc([N+](=O)[O-])o1`, for which the “activity, negative = fluorescence increase” value is 3.83% (inactive).
Take `CCOC(=O)c1cnc(-n2nc(C)cc2C)nc1NNc1nc(-c2ccccc2)cc(-c2ccccc2)n1`: the “activity, negative = fluorescence increase” value is -0.776% [at 46.1 µM] (inactive).
With `O=C1S/C(=C/c2ccc(N3CCOCC3)o2)C(=O)N1Cc1c(F)cccc1Cl`, the Potency is 4.44 µM (active).
Regarding `CCN(CC)c1ccc2cc(-c3nc(-c4ccc(Cl)cc4Cl)cs3)c(=O)oc2c1`, the Potency was 2.91 µM (active).
For `O=C1CN(C(=O)c2cc(Br)c(Br)s2)c2ccccc2N1`, the “activity, negative = fluorescence increase” value is -12.4% (inactive).
For the molecule `CCOC(=O)N1CCN(C(=O)c2ccccc2-c2ccccc2)CC1`, the “activity, negative = fluorescence increase” value is -0.014% (inactive).
On to `CCOc1ccc(C(=O)Nc2cc(-c3nc4ccccc4[nH]3)ccc2Cl)cc1[N+](=O)[O-]`, for which the “activity, negative = fluorescence increase” value is -0.225% (inactive).
On to `CC1Sc2ccc(C(=O)NCc3ccccn3)cc2NC1=O` (stereo not given), for which the “activity, negative = fluorescence increase” value is -21% [at 46.1 µM] (inactive).
Turning to `Cn1nnnc1SCCNCc1cc(Br)ccc1OCc1ccccc1Cl`, the “activity, negative = fluorescence increase” value was -23.9% [at 46.1 µM] (inactive).
Regarding `O=[N+]([O-])c1cc(Cl)c2cccnc2c1O`, the “activity, negative = fluorescence increase” value was -10.9% [at 46.1 µM] (inactive).
Consider `Cc1ccc(-c2nc3ncccc3o2)cc1NC(=O)c1ccc([N+](=O)[O-])o1`, for which the “activity, negative = fluorescence increase” value is 0.107% [at 46.1 µM] (inactive).
Take `Cc1ccc(CNC(=O)c2ccc3c(c2)NC(=O)C(CS(=O)(=O)Cc2cccc(C)c2)N3)cc1` (stereo not given): the Potency was 20.6 µM (active).
As for `CCn1cc(/C=C/c2cc[n+](C)cc2)c2ccccc21`, the Potency is 1.77 µM (active).
On to `COc1ccc(S(=O)(=O)Nc2cccc(-c3ccc4nncn4n3)c2)cc1`, for which the “activity, negative = fluorescence increase” value was -5.05% (inactive).
In the case of `Cc1ccccc1N1C(=O)c2cccc3c(N(C)CCO)ccc(c23)C1=O`, the Potency is 20.6 µM (active).
With `O=S(=O)(Nc1nc2ccccc2nc1N1CCN(c2ccccc2)CC1)c1ccc(F)cc1`, the “activity, negative = fluorescence increase” value was -15.1% [at 46.1 µM] (inactive).
Regarding `CC[n+]1cc(C)ccc1/C=C/c1ccc(N(C)C)cc1`, the Potency is 14 µM (active).
Consider `O=C(c1ccccc1)C1C(=O)c2ccccc2C1=O`, for which the “activity, negative = fluorescence increase” value is 11.2% [at 46.1 µM] (inactive).
Turning to `Cc1ccccc1NCC(=O)N=Nc1c(O)[nH]c2ccc([N+](=O)[O-])cc12`, the “activity, negative = fluorescence increase” value is -23.3% (inactive).
For `S=C(NC1CCCCC1)N(CCc1ccccc1)CCc1ccccc1`, the “activity, negative = fluorescence increase” value was -9.72% [at 46.1 µM] (inactive).
Turning to `CCOc1cc(C)nc(NCc2ccccc2)n1`, the “activity, negative = fluorescence increase” value was -13.7% (inactive).
As to `COc1cc(CCC(=O)Nc2nnc(C)s2)cc(OC)c1OC`, the “activity, negative = fluorescence increase” value was -0.45% (inactive).
For the molecule `O=C(/C=C/c1ccco1)NC(=S)Nc1cccc(-c2nc3ccccc3o2)c1`, the “activity, negative = fluorescence increase” value is -10.6% (inactive).
Regarding `CCCN1C=CC(=CC=C(C#N)C#N)C=C1`, the Potency was 15.8 µM (active).
In the case of `CCCN1CCc2c(sc(NC(=O)c3ccc(S(=O)(=O)N(C)c4ccccc4)cc3)c2C(N)=O)C1`, the Potency is 16.4 µM (active).
In the case of `Cc1ccc(-c2cn3nc(-c4ccccc4)c(-c4ccccc4)nc3n2)cc1`, the Potency is 20.6 µM (active).
In the case of `CCN(CC)C(=O)Cn1c(=O)n(-c2ccccc2)c(=O)c2c3c(sc21)CCC3`, the “activity, negative = fluorescence increase” value is 11.4% [at 46.1 µM] (inactive).
In the case of `COc1ccc(C2C(C#N)=C(N)Oc3cc(N)ccc32)cc1OC` (stereo not given), the “activity, negative = fluorescence increase” value was -7.81% (inactive).
Turning to `COc1ccc(C(=O)C[n+]2cc(Br)cc3ccccc32)cc1`, the Potency is 20.6 µM (active).
